# According to PubChem BioAssay (NCI):
# This is part of a sample that, as a whole, favours compounds with a hit. Of some 83,000 tested, about 20% had one in any assay.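 Cells were grown in 96-well plates and exposed to the test compound at a single concentration for 48 hours; results are reported as percent growth, with values below 10 considered active.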 Unmarked numbers belong to inactive results. The source made the active and inactive calls.
# Tested on: MDA-MB-468 breast
# Assay: NCI-60 one-dose screen, 48 h (100 = growth as untreated, 0 = no growth, -100 = all killed)
# Conditions: 10 µM unless noted
row,SMILES,growth
1,C#CCn1cnc2cnc(Nc3cccc(NC(=O)C=C)c3)nc21,55.1% [6.25 µM]
2,Cc1ccc2c(ccc3c[n+]4c5ccccc5ccc4n32)c1,-56.3% (active)
3,COC(=O)[C@]12CC[C@@H](C)[C@H](C)[C@@H]1C1=CC[C@@H]3[C@@]4(C)C(C=O)=C[C@@](C)(COC(=O)c5ccco5)[C@@H]4[C@H](O)C[C@@]3(C)[C@]1(C)CC2,-12.1% (active)
